For five compounds, Potency, activity, negative = cell killing and outcome results are on record in PubChem BioAssay (NCATS).

Structures are written as SMILES. Results filed as inconclusive are left out. Values without a mark were called inactive. Active and inactive are the calls of the source. Calls follow the shape of the dose curve; as a rule, active = well fitted curve in the direction sought with a large enough effect; inconclusive = small, poorly fitted or top-dose-only effect, or another doubt; inactive = no such curve, though single readings can be large; an effect the other way counts as inactive or inconclusive.

The subject of one assay is MCC-13. The experiment in a line: qHTS assay to identify novel small-molecules to repurpose for Merkel cell carcinoma treatment (AID 1296009). Also: nearly all actives have a fitted effect of over 60% in size. The note with it: MCC and control cell lines, CellTiter-Glo viability, 72 h; series mostly up to 46 µM. An outline of the steps:
(§1)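 qHTS format: cells treated with library compounds in DMSO across 8 (NPC) or 11 (MIPE) concentrations. Readout after 72 hr at 37 degree celsius was CellTiter-Glo luminescence.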

Another assay has as its system MCC-26. The assay is described as above. The note with it: MCC and control cell lines, CellTiter-Glo viability, 72 h; series mostly up to 46 µM. An outline of the steps:
as §1

A further assay has as its system MKL-1. The assay is described as above. The note with it: MCC and control cell lines, CellTiter-Glo viability, 72 h; series mostly up to 46 µM. A digest of the protocol: as §1
A further assay deals with MKL-2. Described as above. The note with it: MCC and control cell lines, CellTiter-Glo viability, 72 h; series mostly up to 46 µM. An outline of the steps:
as §1

Another assay concerns UISO. Described as above. The note with it: MCC and control cell lines, CellTiter-Glo viability, 72 h; series mostly up to 46 µM. A digest of the protocol: as §1
Another assay relates to WaGa. The description is as above. The note with it: MCC and control cell lines, CellTiter-Glo viability, 72 h; series mostly up to 46 µM. A digest of the protocol:
as §1

Another assay deals with C33A. Kind of assay: Primary qHTS to identify gynecologic anti-cancer compounds using libraries of approved drugs and bioactive compounds (AID 1345084). Also: nearly all actives have a fitted effect of over 55% in size. The note with it: Gynecologic cancer cell panel viability, ATPlite luminescence, 48 h; series mostly up to 57.5 µM. An outline of the steps:
(§2)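 Cells, 1,000 per well, plated 16 h, then exposed 48 h at 37 C to compounds. Viability by ATPlite luminescence after 15 min at room temperature.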

Another assay concerns CAOV3. The assay is described as above. The note with it: Gynecologic cancer cell panel viability, ATPlite luminescence, 48 h; series mostly up to 57.5 µM. An outline of the steps:
as §2

In the next assay the test system is CASKI. The description is as above. The note with it: Gynecologic cancer cell panel viability, ATPlite luminescence, 48 h; series mostly up to 57.5 µM. A digest of the protocol: as §2
For the next assay, the system named is Es-2. Described as above. The note with it: Gynecologic cancer cell panel viability, ATPlite luminescence, 48 h; series mostly up to 57.5 µM. An outline of the steps:
as §2

A further assay has as its system HeLa. Described as above. The note with it: Gynecologic cancer cell panel viability, ATPlite luminescence, 48 h; series mostly up to 57.5 µM. An outline of the steps:
as §2

In the next assay the test system is Hek293T. The assay is described as above. The note with it: Gynecologic cancer cell panel viability, ATPlite luminescence, 48 h, control line for the selectivity index; series mostly up to 57.5 µM. An outline of the steps: as §2
The next assay has as its system JEG-3. The assay is described as above. The note with it: Gynecologic cancer cell panel viability, ATPlite luminescence, 48 h; series mostly up to 57.5 µM. An outline of the steps:
as §2

The next assay relates to OV90. Described as above. The note with it: Gynecologic cancer cell panel viability, ATPlite luminescence, 48 h; series mostly up to 57.5 µM. An outline of the steps: as §2
A further assay deals with PA-1. Described as above. The note with it: Gynecologic cancer cell panel viability, ATPlite luminescence, 48 h; series mostly up to 57.5 µM. An outline of the steps:
as §2

A further assay deals with SKOV3. Described as above. The note with it: Gynecologic cancer cell panel viability, ATPlite luminescence, 48 h; series mostly up to 57.5 µM. A digest of the protocol:
as §2

A further assay relates to Tov-21-G. The description is as above. The note with it: Gynecologic cancer cell panel viability, ATPlite luminescence, 48 h; series mostly up to 57.5 µM. A digest of the protocol:
as §2

The next assay has as its system Tov112D. The description is as above. The note with it: Gynecologic cancer cell panel viability, ATPlite luminescence, 48 h; series mostly up to 57.5 µM. An outline of the steps:
as §2

Assay [1] can be described thus: Drug repurposing screens with cells derived from glioblastoma tumor samples (AID 1345199). Also: nearly all actives have a fitted effect of over 40% in size. Also: potency is read from the fitted curve at half-maximal effect. The note with it: GBM patient neurospheres viability, ATP luminescence, 48 h. A digest of the protocol: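 Four patient lines of CD133+ GBM neurospheres were screened at several concentrations; hits were retested in those lines plus three slower-growing GBM lines, using 48-hour treatment and ATP-based viability.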

The test system of the next assay is NIH3T3. Kind of assay: qHTS assay to identify novel small-molecules to repurpose for Merkel cell carcinoma treatment (AID 1296009). Also: nearly all actives have a fitted effect of over 60% in size. The note with it: MCC and control cell lines, CellTiter-Glo viability, 72 h; at 44.8 µM (top of the series) unless noted. An outline of the steps:
as §1

The mark [2] stands for this setting: at 45.9 µM (top of the series), tumour line B.
The mark [3] stands for this setting: at 45.9 µM (top of the series), tumour line D.
[4] abbreviates: at 46.1 µM (top of the series), tumour line C.
% is scaled to controls: 0 for no effect and ±100 for the full control effect.

Turning to `Cc1nc2c([nH]1)c(=O)n(C)c(=O)n2Cc1ccco1`, the Potency result with MCC-13, in the assay with MCC-26, in the assay with MKL-1, in the assay with MKL-2, in the assay with UISO and in the assay on WaGa was “inactive” in each case. Also, the Potency result in the assay on C33A, in the assay on CAOV3, in the assay on CASKI, with Es-2, with HeLa and in the assay on Hek293T was “inactive” each time. The Potency entry in the assay on JEG-3, with OV90, with PA-1, in the assay with SKOV3, with Tov-21-G and in the assay on Tov112D was “inactive” each time. Moreover, the activity, negative = cell killing was -4.62% in assay [1] (setting [2]), -3.2% in assay [1] (setting [3]) and -11.8% in assay [1] (setting [4]).

For `NS(=O)(=O)c1cc2c(cc1Cl)NC(C1CC3C=CC1C3)NS2(=O)=O` (configuration not stated), the Potency result in the assay with MCC-13, in the assay with MCC-26, in the assay on MKL-1, with MKL-2, in the assay with UISO and in the assay on WaGa was “inactive” throughout. Besides, the Potency entry with C33A, with CAOV3, in the assay on CASKI, in the assay with Es-2, with HeLa and in the assay on Hek293T was “inactive” in each case. Further, the Potency result in the assay on JEG-3, in the assay on OV90, in the assay on PA-1, in the assay with SKOV3, in the assay with Tov-21-G and in the assay on Tov112D was “inactive” in each case. For the same compound, the activity, negative = cell killing in assay [1] (setting [2]) is 0.786%; in assay [1] (setting [3]), 7.03%; in assay [1] (at 46 µM (top of the series), tumour line A) it was -11.5%; in assay [1] (setting [4]), -5.22%.

For the compound `CC(C)(Oc1ccc(CCNC(=O)c2ccc(Cl)cc2)cc1)C(=O)O`, the Potency entry in the assay with MCC-13, in the assay with MCC-26, with MKL-1, in the assay on MKL-2, in the assay on UISO and in the assay with WaGa was “inactive” in each case. Further, the Potency result with C33A, in the assay with CAOV3, with CASKI, in the assay with Es-2, in the assay with HeLa and in the assay with Hek293T was “inactive” throughout. Further, the Potency result in the assay on JEG-3, in the assay with OV90, in the assay on PA-1, in the assay with SKOV3, in the assay with Tov-21-G and with Tov112D was “inactive” each time. Moreover, the call in the assay with NIH3T3 was inactive. Also, the activity, negative = cell killing is 15.6% in [1] (at 20 µM (top of the series), tumour line C); -6.51% in assay [1] (at 21.2 µM (top of the series), tumour line B); 0.604% in assay [1] (at 21.2 µM (top of the series), tumour line D); -25.9% in assay [1] (at 21.3 µM (top of the series), tumour line A).

Turning to `CCCN1C[C@H](CSC)C[C@@H]2c3cccc4[nH]cc(c34)C[C@H]21`, the Potency result with MCC-13, in the assay on MCC-26, in the assay with MKL-1, with MKL-2, with UISO and with WaGa was “inactive” each time. Also, the Potency result in the assay with C33A, in the assay with CAOV3, in the assay with CASKI, in the assay on Es-2, with HeLa and in the assay on Hek293T was “inactive” in each case. Moreover, the Potency result in the assay with JEG-3, in the assay on OV90, with PA-1, with SKOV3, in the assay on Tov-21-G and in the assay on Tov112D was “inactive” throughout. For the same compound, the results for the activity, negative = cell killing in [1] (setting [2]) and in assay [1] (setting [4]) were -27.2% and 15.8%, respectively. For the same compound, the Potency in assay [1] (tumour line A) was 7.94 µM (active).

For the compound `CN(C)CC[C@@H](c1ccc(Br)cc1)c1ccccn1`, the Potency result in the assay with MCC-13, in the assay on MCC-26, with MKL-1, with MKL-2, in the assay on UISO and in the assay with WaGa was “inactive” in each case. Moreover, the Potency entry in the assay on C33A, in the assay with CAOV3, in the assay on CASKI, in the assay with Es-2, in the assay on HeLa and in the assay on Hek293T was “inactive” in each case. Also, the Potency result with JEG-3, in the assay with PA-1, in the assay on SKOV3, in the assay on Tov-21-G and in the assay on Tov112D was “inactive” in each case. Also, the activity, negative = cell killing in assay [1] (setting [2]) was -11%; in [1] (setting [4]) it was 2.86%. In addition, the Potency in assay [1] (tumour line A) was 11.2 µM (active).
